“And” between values parts separate entries of the source, which are not always exact repeats. Equal values may be shown once. Inconclusive results are not listed. Where a structure was tested more than once in an assay, its records may differ in their call. The source made the active and inactive calls. Unless noted, calls follow the shape of the dose curve; as a rule, active = well fitted curve in the direction sought with a large enough effect; inconclusive = small, poorly fitted or top-dose-only effect, or another doubt; inactive = no such curve, though single readings can be large; an effect the other way counts as inactive or inconclusive.
Key:
[1] = Cellular Toxicity (caspase-3) Renal Proximal Tubule (AID 667); details: Potency: caspase-3 activation;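 also: cells exposed to compound for 16 hours at 37 °C before detection; 0% = DMSO basal and 100% = 10 µM staurosporine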
How it was run: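 In qHTS format, rat primary proximal tubule cells seeded at 1000 per well are exposed to compounds for 16 hours at 37 °C. An increase in Caspase-Glo 3/7 luminescence indicates caspase activation.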

[2] = molecular target: Guanine nucleotide-binding protein G(i) subunit alpha-1 (Homo sapiens) (UniProt P63096); test: qHTS Assay for Inhibitors of RGS12 GoLoco Motif Activity (Green Fluorophore) (AID 879);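 also: 0% = labeled peptide with Gαi1 and full inhibition = labeled peptide alone without protein; negative values mean loss of peptide binding seen as reduced polarization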
Sequence of Guanine nucleotide-binding protein G(i) subunit alpha-1 (Homo sapiens) (P63096 whole entry, looked up): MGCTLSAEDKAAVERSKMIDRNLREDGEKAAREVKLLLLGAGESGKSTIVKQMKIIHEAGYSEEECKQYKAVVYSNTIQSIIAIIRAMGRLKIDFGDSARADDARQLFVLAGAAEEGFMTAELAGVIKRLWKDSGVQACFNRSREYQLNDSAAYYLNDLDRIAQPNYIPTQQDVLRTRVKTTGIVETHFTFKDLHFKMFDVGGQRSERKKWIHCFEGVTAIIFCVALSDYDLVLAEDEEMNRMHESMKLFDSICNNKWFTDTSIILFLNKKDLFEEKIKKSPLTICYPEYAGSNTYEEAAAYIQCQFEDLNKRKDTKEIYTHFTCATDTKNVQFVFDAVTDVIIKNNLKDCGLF
How it was run: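 Fluorescence polarization assay: 50 nM Gαi1 with 10 nM FITC-labeled RGS12 GoLoco peptide in 10 mM Tris pH 7.5, 150 mM NaCl, 0.1 mM GDP, 0.05% NP40, 10 min at room temperature with compound.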

[3] = molecular target: Cytochrome P450 2C9 (Homo sapiens) (UniProt P11712); test: qHTS Assay for Inhibitors and Substrates of Cytochrome P450 2C9 (AID 883); also: nearly all actives have a fitted effect of over 60% in size; also: potency is read from the fitted curve at half-maximal effect
Sequence of Cytochrome P450 2C9 (Homo sapiens) (P11712 whole entry, looked up): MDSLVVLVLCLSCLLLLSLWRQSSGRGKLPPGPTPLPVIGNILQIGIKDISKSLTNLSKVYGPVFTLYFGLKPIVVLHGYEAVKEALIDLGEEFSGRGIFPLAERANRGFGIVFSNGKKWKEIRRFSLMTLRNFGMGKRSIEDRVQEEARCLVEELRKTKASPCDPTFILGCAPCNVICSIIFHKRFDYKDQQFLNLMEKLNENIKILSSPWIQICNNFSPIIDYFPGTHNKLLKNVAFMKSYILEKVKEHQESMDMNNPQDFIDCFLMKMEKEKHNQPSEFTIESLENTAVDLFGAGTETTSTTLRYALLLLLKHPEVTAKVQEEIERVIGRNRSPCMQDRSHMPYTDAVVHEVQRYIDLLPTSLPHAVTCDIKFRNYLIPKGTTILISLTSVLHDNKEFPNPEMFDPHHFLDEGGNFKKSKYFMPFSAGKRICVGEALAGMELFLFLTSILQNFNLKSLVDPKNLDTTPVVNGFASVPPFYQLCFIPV
How it was run: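 10nM CYP2C9 + 100uM Luciferin-H (=KM), 25mM KPO4; cpd 10 min 37C; NADPH regen, 60 min 37C; stop/detect with P450 Glo-Buffer 20 min; luminescence. Norm. to 57uM sulphaphenazole as full inhibition.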

[4] = molecular target: Cytochrome P450 3A4 (Homo sapiens) (UniProt P08684); test: qHTS Assay for Activators of Cytochrome P450 3A4 (AID 885); also: nearly all actives have a fitted effect of over 65% in size
Sequence of Cytochrome P450 3A4 (Homo sapiens) (P08684 whole entry, looked up): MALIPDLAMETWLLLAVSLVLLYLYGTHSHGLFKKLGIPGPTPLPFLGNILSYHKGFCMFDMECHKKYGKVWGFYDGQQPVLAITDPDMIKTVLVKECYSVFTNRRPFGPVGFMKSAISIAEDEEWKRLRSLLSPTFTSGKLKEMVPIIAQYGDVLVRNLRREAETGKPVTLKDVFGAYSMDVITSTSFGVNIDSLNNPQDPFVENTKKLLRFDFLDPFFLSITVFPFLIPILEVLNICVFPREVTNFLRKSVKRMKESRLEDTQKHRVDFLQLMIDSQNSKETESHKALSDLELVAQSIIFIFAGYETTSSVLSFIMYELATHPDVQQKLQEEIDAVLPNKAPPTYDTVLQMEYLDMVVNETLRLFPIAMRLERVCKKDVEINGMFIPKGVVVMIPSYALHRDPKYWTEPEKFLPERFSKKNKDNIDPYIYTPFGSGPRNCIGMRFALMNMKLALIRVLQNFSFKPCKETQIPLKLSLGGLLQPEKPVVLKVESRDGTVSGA
How it was run: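 Human CYP3A4 (20 nM) with Luciferin-PPXE at 25 uM (its KM) in 200 mM KPO4; 10 min compound preincubation, then NADPH regeneration and 60 min reaction at RT. Luciferin read by luminescence; normalized to 57 uM ketoconazole full inhibition.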

[5] = molecular target: Cytochrome P450 2D6 (Homo sapiens) (UniProt P10635); test: qHTS Assay for Inhibitors and Substrates of Cytochrome P450 2D6 (AID 891); also: nearly all actives have a fitted effect of over 60% in size; also: potency is read from the fitted curve at half-maximal effect
Sequence of Cytochrome P450 2D6 (Homo sapiens) (P10635 whole entry, looked up): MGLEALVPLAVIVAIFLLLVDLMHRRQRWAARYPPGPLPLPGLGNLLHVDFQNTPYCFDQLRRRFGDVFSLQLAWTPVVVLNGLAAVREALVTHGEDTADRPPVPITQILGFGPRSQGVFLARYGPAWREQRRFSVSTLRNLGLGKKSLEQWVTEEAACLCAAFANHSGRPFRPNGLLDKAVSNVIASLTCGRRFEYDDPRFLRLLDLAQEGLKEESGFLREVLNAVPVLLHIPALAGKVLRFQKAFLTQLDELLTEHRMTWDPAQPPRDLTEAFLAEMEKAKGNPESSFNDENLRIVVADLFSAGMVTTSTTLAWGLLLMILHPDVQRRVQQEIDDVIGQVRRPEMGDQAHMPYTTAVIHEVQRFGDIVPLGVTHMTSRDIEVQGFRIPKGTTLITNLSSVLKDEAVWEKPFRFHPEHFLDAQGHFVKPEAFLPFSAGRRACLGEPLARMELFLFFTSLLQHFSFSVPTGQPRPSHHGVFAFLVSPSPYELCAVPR
How it was run: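 Human CYP2D6 (5 nM) with 30 uM Luciferin-ME EGE (at Km) in 100 mM KPO4, compound preincubated 10 min, then NADPH regeneration system for 60 min at room temperature. Luciferin read by luminescence; normalized to 1.43 uM quinidine.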

[6] = Confirmation and Secondary Assay for Modulators of Hemoglobin Beta Chain Splicing at IVS2 654 locus (AID 910);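 also: HeLa cells stably carrying EGFP split by mutant beta-globin IVS2-654 intron; % of control where 0% means no effect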
How it was run: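 HeLa cells stably expressing EGFP interrupted by β-globin IVS2-654 intron, seeded overnight in Opti-MEM/2% FCS, then treated 2 days at 37 °C. Restored splicing read as total peak GFP intensity per well by laser scanning cytometry (488 nm excitation, 500–520 nm emission); 500 nM antisense PNA as control.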

[7] = Cell Viability - LYMP2-001 (AID 921);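 also: series mostly up to about 92 µM; cells exposed to compound for 24 h at 37 °C; 0% = DMSO only and full inhibition = tetraoctylammonium bromide control wells; nearly all actives have a fitted effect of over 70% in size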
How it was run: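 qHTS, 1536-well; lymphoblastoid cells, 24 hr compound, 37 C; ATP by CellTiter-Glo, 30 min RT; luminescence; Hill-fit AC50.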

[8] = Confirmation and Secondary Assay for Modulators of Hemoglobin Beta Chain Splicing at IVS2 705 locus (AID 930);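 also: HeLa cells stably expressing the EGFP-705 splicing reporter; GFP fluorescence per well restored by corrected splicing of the IVS2-705 intron in EGFP; series mostly up to about 46 µM; % of control where 0% means no effect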
How it was run: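 Assay measures total GFP intensity per well in HeLa EGFP-705 cells after 2 days with compound; mis-splicing normally truncates EGFP, so fluorescence indicates corrected splicing.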

[9] = MultiTox-Fluor Cytotoxicity Assay - LYMP1-001 - Dead Cells (AID 946);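 also: 0% = DMSO and 100% = tetraoctylammonium bromide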
How it was run: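 LYMP1-001 lymphoblastoid cells (2500/well) treated 16 h at 37 C. Dead-cell protease cleavage of bis-AAF-R110 read at Ex/Em 485/520. Normalized to DMSO and 15 uM tetraoctylammonium bromide; AC50 from Hill fits.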

[10] = MultiTox-Fluor Cytotoxicity Assay - LYMP1-001 - Live Cells (AID 947);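 also: 0% = DMSO only and full inhibition = tetraoctylammonium bromide control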
[11] = Cell Viability - LYMP1-002 - Assay at 16 hr (AID 948);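 also: 0% = DMSO alone and full effect = 92 µM tetraoctylammonium bromide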
How it was run: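 Acute cytotoxicity is scored as a concentration-dependent fall in intracellular ATP in a human lymphoblastoid line (LYMP1-002) after 16 hr compound exposure at 37 C, measured by luciferase luminescence.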

[12] = molecular target: Cytochrome P450 3A4 (Homo sapiens) (UniProt P08684); test: qHTS Assay for Inhibitors and Substrates of Cytochrome P450 3A4 (AID 884); also: nearly all actives have a fitted effect of over 50% in size; also: potency is read from the fitted curve at half-maximal effect
How it was run: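 20 nM human CYP3A4 with 25 uM Luciferin-PPXE (at KM) in 200 mM KPO4, preincubated 10 min with compound; NADPH regeneration started a 60 min RT reaction. Luciferin detected by luminescence, normalized to 57 uM ketoconazole as full inhibition.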

[13] = qHTS Assay for Identification of Small Molecule Agonists for Thrombopoietin (TPO) Signaling Pathway (AID 917); also: % is scaled to controls: 0 for no effect and ±100 for the full control effect
How it was run: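 We measured Glycoprotein IIb promoter–luciferase output in IL-3-starved Ba/F3 murine cells expressing the human TPO receptor after 24 hrs at 37 C with compounds and 26 pM TPO.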

[14] = molecular target: Pyruvate kinase (Leishmania mexicana) (UniProt Q27686); test: qHTS Validation Assay for Inhibitors of Leishmania Mexicana Pyruvate Kinase (AID 945);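 also: 0% = DMSO only neutral control wells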
Sequence of Pyruvate kinase (Leishmania mexicana) (Q27686 2-499 E452W): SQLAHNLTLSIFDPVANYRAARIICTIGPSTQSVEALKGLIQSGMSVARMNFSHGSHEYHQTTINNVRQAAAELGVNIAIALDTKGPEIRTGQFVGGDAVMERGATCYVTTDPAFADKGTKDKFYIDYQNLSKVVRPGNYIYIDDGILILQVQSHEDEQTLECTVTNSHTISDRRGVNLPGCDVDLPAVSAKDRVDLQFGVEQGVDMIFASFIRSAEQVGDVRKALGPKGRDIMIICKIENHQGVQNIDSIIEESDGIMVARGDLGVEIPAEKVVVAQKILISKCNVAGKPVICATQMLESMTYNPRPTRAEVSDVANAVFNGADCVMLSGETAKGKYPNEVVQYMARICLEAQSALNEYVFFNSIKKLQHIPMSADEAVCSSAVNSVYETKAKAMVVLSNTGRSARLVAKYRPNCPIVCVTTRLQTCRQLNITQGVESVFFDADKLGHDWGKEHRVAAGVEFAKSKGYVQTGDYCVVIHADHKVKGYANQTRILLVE
How it was run: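 Pyruvate kinase activity of E451W LmPYK (0.2 nM) was followed as ATP output after 1 h at room temperature with 0.5 mM PEP and 0.1 mM ADP, detected by PKLight luminescence.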

[15] = qHTS Assay for Identification of Small Molecule Antagonists for NFkB Signaling Pathway (AID 895; active = well fitted inhibition curve with a large enough effect in the signal ratio, with a control signal flat, not every such curve was filed as active; the % refers to the signal ratio; also: % is scaled to controls: 0 for no effect and ±100 for the full control effect)
How it was run: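 ME-180 NFkB-bla cells (beta-lactamase under NFkB response element), plated overnight, treated with compound then 10 pM TNF alpha (about EC50) for 5 hrs at 37 C. LiveBLAzer FRET read at 460/530 nm emission, 405 nm excitation.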

[16] = molecular target: Muscarinic acetylcholine receptor M1 (Rattus norvegicus) (UniProt P08482); test: qHTS Assay for Antagonists of Acetylcholine Muscarinic M1 Receptor: Kinetic Measurement of Intracellular Calcium Response (AID 943);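 also: Fluo-4 calcium signal as peak divided by basal fluorescence over 4 min; series mostly up to about 35 µM; nearly all actives have a fitted effect of over 75% in size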
Sequence of Muscarinic acetylcholine receptor M1 (Rattus norvegicus) (P08482 whole entry, looked up): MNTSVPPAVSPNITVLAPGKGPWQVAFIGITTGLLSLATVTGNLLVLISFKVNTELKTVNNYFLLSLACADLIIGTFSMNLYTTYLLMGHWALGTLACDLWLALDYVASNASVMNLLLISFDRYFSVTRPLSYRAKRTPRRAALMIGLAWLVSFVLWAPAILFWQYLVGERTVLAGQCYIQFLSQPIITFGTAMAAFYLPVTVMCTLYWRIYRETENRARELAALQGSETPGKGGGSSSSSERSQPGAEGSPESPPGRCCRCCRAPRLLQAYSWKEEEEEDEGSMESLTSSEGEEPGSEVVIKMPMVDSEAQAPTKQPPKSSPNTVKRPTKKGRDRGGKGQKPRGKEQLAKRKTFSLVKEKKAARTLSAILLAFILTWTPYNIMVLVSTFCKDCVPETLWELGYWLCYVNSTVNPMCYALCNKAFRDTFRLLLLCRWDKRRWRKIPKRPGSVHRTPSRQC
How it was run: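 CHO cells stably expressing rat M1 were loaded with no-wash Fluo-4 dye for 1 h at 37C, pre-incubated 10 min with compound, then challenged with EC80 carbachol (100 nM final); kinetic calcium read 4 min, peak/basal ratio.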

[17] = molecular target: Muscarinic acetylcholine receptor M1 (Rattus norvegicus) (UniProt P08482); test: qHTS Assay for Antagonists of Acetylcholine Muscarinic M1 Receptor: Measurement of IP-One Response (AID 944); also: nearly all actives have a fitted effect of over 75% in size
How it was run: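 CHO cells expressing rat M1 receptor, recovered overnight, were pre-incubated 10 min with compound, then stimulated 30 min with carbachol at EC80 (200 nM) in LiCl-containing buffer, pH 7.4. IP1 accumulation was read by HTRF (620/665 nm).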

[18] = qHTS Assay for Identification of Small Molecule Agonists for Hypoxia Response Element Signaling Pathway (AID 914; active = well fitted activation curve with a large enough effect in the signal ratio, with a control signal flat, not every such curve was filed as active; the % refers to the signal ratio; also: % of control where 0% means no effect); details: ME-180 (cervical carcinoma) HRE-bla reporter, beta-lactamase ratio, CoCl2, 17 h; stronger effect = higher value
How it was run: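 Compounds in a titration series were added to ME-180 reporter cells alongside an EC50 level of CoCl2. After 17 hours, beta-lactamase activity was read as the 460nm/530nm emission ratio of CCF4, giving AC50 values.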

O=c1c(-c2ccc(O)cc2)coc2cc(O)ccc12
inactive and 6.31 µM (active): Potency [3]
inactive: Potency [1] | outcome [2] | outcome [4] | Potency [5] | outcome [6] | Potency [7] | outcome [8] | Potency [9] | outcome [10] | Potency [11]

CN(C)CCC(c1ccccc1)c1ccccn1 (configuration not stated)
inactive: Potency [1] | Potency [12] | outcome [6] | Potency [7] | outcome [8] | Potency [9] | outcome [10] | Potency [11]

CC(=O)O[C@]1(C(C)=O)CC[C@H]2[C@@H]3C=C(Cl)C4=CC(=O)[C@@H]5C[C@@H]5[C@]4(C)[C@H]3CC[C@@]21C
inactive: Potency [1] | Potency [12] | Potency [7] | outcome [10] | Potency [11]

O=c1[nH]cnc2c1ncn2[C@H]1CC[C@@H](CO)O1
inactive: Potency [1] | Potency [12] | Potency [7] | Potency [9] | outcome [10] | Potency [11]

COc1ccccc1N1CCN(CCCNc2cc(=O)n(C)c(=O)n2C)CC1
inactive: outcome [2] | Potency [12] | outcome [6] | Potency [13] | outcome [8] | Potency [14]

NCCS
inactive: outcome [2] | Potency [12] | Potency [15] | outcome [6] | Potency [13] | outcome [8] | outcome [16] | outcome [17] | Potency [14]

CCCCC1C(=O)N(c2ccccc2)N(c2ccccc2)C1=O
inactive: Potency [1] | outcome [2] | Potency [5] | outcome [6] | activation [18] -18.4% and -5.39% | Potency [13] | Potency [7] | outcome [8] | Potency [14] | Potency [9] | outcome [10] | Potency [11]

COc1ccc(-c2coc3cc(O)ccc3c2=O)cc1
inactive: Potency [3] | Potency [12] | outcome [4] | outcome [6] | outcome [8]

c1ccc2c(Cc3c[nH]c4ccccc34)c[nH]c2c1
inactive: outcome [4] | outcome [6] | outcome [8]

COc1ccc(-c2coc3cc(O)cc(O)c3c2=O)cc1
inactive: Potency [3] | outcome [4] | outcome [6] | outcome [8]
active: Potency [12] 20 µM | Potency [5] 31.6 µM

C[C@]12CCC3c4ccc(O)cc4CCC3C1CCC2=O (some centres not stated)
inactive: outcome [6] | outcome [8]

COc1cc(O)c2c(c1)C(=O)c1cc(C)cc(O)c1C2=O
inactive: Potency [12] | outcome [6] | outcome [8]

Nc1ncnc2c1ncn2[C@@H]1O[C@H](CO)C[C@@H]1O
inactive: Potency [12]
